Shown are actives, neighbours in structure and some others; about 2.3% of the full set was active somewhere.
Bim-Mcl-1 = inhibitors of Bim peptide binding to Mcl-1, primary screen, biochemical, bead-based flow cytometry, multiplex. Bim peptide-Mcl-1 binding. inhibition, % at 10 µM. 190,000 compounds, 0.1% hits. AID 1009, 2008; in the data active = inhibition above about 40%;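 note: 0% = no compound tracer wells and 100% = peptide blocker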
Target sequence (Q07820 whole entry, looked up): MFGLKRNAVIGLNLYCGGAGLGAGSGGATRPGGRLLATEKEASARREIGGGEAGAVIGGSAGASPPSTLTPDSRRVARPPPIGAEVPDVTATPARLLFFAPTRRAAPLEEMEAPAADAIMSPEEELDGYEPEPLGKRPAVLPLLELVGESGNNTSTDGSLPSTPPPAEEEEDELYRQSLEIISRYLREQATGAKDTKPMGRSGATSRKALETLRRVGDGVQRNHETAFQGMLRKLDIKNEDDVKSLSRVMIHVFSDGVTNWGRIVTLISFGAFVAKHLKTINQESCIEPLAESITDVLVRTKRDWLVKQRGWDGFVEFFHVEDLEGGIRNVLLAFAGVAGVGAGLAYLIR
Mcl1-Noxa inh = Mcl-1/Noxa binding inhibitors, primary screen, biochemical, TR-FRET, 1536-well; Induced myeloid leukemia cell differentiation protein Mcl-1 (Homo sapiens), Q07820; TR-FRET Mcl-1/Noxa peptide binding, 2 h; 220,000 compounds, 1.5% hits; inhibition, % at 21.7 µM;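 active = compounds that cut the protein-peptide binding signal by more than 50% relative to plate controls in a single-dose test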;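 note: His-tagged Mcl-1 with rhodamine Noxa BH3 peptide and terbium anti-His antibody; 0% = Mcl-1 plus Noxa peptide wells and 100% = peptide-only wells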
MCL1-BIM inh = inhibitors of MCL1 binding to BIM-BH3, primary screen, biochemical, fluorescence polarization | Induced myeloid leukemia cell differentiation protein Mcl-1 (Homo sapiens), Q07820 | inhibition, % at 10.9 µM | GST-MCL1 / FITC-Bim-BH3 fluorescence polarization | AID 2057, 2009 | 320,000 compounds, 0.68% hits;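 active = inhibition above the mean inhibition of all tested compounds plus 3 SD, set per campaign, cut at about 40% in these data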;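 note: 0% = DMSO wells and 100% = unlabeled Bim-BH3 peptide control; higher means more loss of mP so more displacement of Bim peptide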
Mcl1-Bid inh = Mcl-1/Bid binding inhibitors, primary screen, biochemical, TR-FRET, 1536-well. Induced myeloid leukemia cell differentiation protein Mcl-1 (Homo sapiens), Q07820. TR-FRET Mcl-1/Bid-Dy647 peptide binding. inhibition, % at 21.7 µM. 220,000 compounds, 0.97% hits. AID 1021, 2008;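 active = compounds that cut the binding signal by more than half at the single screening dose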;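 note: His-tagged Mcl-1 with europium anti-His antibody binding Bid BH3 peptide; 0% = Mcl-1 plus peptide wells and 100% = peptide-only wells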
Bcl-xL primary = inhibitors of human Bcl-xL, primary screen, biochemical, fluorescence polarization, HTS; AID 2129, 2009; 320,000 compounds, 0.7% hits; GST-Bcl-xL / FITC-Bim BH3 peptide fluorescence polarization; Bcl-2-like protein 1 (Homo sapiens), Q07817; inhibition, % at 10.9 µM;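 active = inhibition above the mean of all tested compounds plus 3 SD, cutoff set per campaign, cut at about 30% in these data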;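 note: 0% = DMSO wells and 100% = unlabeled Bim-BH3 peptide competitor; inhibitors lower millipolarization by displacing the labeled peptide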
Target sequence (Q07817 whole entry, looked up): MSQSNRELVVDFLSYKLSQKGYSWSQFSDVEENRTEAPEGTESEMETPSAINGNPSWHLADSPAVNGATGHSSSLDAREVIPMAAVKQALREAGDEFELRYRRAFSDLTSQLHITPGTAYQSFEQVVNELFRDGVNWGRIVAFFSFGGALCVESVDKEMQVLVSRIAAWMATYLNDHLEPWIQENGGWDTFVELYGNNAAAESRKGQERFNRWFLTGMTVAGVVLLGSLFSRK
GLD-1 TGE inh = GLD-1/TGE RNA complex disruptors, primary screen, biochemical, fluorescence polarization; Female germline-specific tumor suppressor gld-1 (Caenorhabditis elegans), Q17339; inhibition, % at 5.96 µM; 320,000 compounds, 0.44% hits; purified GLD-1 + fluorescein TGE RNA; AID 2280, 2010;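 active = percent inhibition above a per-plate cutoff, the plate mean of test compounds plus 3 SD, cut at about 30% in these data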;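 note: 0% = DMSO wells with GLD-1 and probe and 100% = wells lacking GLD-1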
Bcl-xL conf = Bcl-xL inhibitors blocking Bim BH3 binding, confirmation, counter-screen for MCL1 inhibitor project, biochemical, fluorescence polarization. GST-Bcl-xL / FITC-Bim BH3 peptide FP binding. AID 2166, 2009. shares compounds with MCL1-BIM inh. 1,700 compounds, 54% hits. inhibition, % at 10.9 µM;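 active = inhibition above a cutoff equal to the mean inhibition of all tested compounds plus 3 SD, cut at about 30% in these data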;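 note: 0% = DMSO wells and 100% = unlabeled Bim BH3 control peptide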
MCL1 BIM confirm = inhibitors of MCL1 binding to BIM-BH3, confirmation, biochemical, fluorescence polarization, triplicate; shares compounds with MCL1-BIM inh; GST-MCL1 / FITC-Bim-BH3 fluorescence polarization; inhibition, % at 10.9 µM; 1,700 compounds, 61% hits; AID 2168, 2009;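 active = inhibition above the average of all tested compounds plus 3 SD, cut at about 40% in these data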;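 note: 0% = DMSO wells and 100% = unlabeled Bim-BH3 control peptide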
The depositor's hits bear a star; . = not tested or not shown; + = active, no number.

SMILES | Bim-Mcl-1 | Mcl1-Noxa inh | MCL1-BIM inh | Mcl1-Bid inh | Bcl-xL primary | GLD-1 TGE inh | Bcl-xL conf | MCL1 BIM confirm
CNC(=O)c1c(NC(=O)c2ccc(S(=O)(=O)N3CCCc4ccccc43)cc2)sc2c1CCN(C)C2 | . | 8 | -98 | -24 | -50 | -51 | . | .
Cc1cc(O)c(Oc2cc(C)cc(O)c2O)c(O)c1 | -3 | 61* | 52* | -8 | 27 | 11 | 34* | 46*
O=C(CSc1nc2nn(-c3ccccc3)c(=O)c-2c2n1CCCCC2)c1ccc(O)c(O)c1 | . | . | 77* | . | 21 | -1 | 33* | 82*
O=C(O)C(O)c1ccccc1 (stereo not drawn) | -1 | -13 | -3 | 8 | 4 | -2 | . | .
Cc1ccc(S(=O)(=O)c2nc(Cc3ccccc3)oc2N2CCOCC2)cc1 | . | . | 58* | . | 15 | 3 | 14 | 79*
CC(=O)C1=C(c2ccccc2)NC(=O)NC1c1ccc(O)c(O)c1 (stereo not drawn) | 1 | 17 | 81* | -81 | 13 | 7 | 23 | 36
C=CCn1c(=O)/c(=C/c2cc(OC)c(OC)c(OC)c2)s/c1=C(/C#N)c1nc2ccccc2n1C | -1 | 19 | 123* | -7 | 112* | 1 | 145* | 169*
COc1cccc2c(SCC(=O)N/N=C/c3ccc(O)c(O)c3)cc(C)nc12 | 10 | 64* | 43* | -16 | 2 | -6 | 36* | 72*
CC(=O)N1c2ccccc2C(=O)C1N1CCCCC1 (stereo not drawn) | -5 | -19 | 69* | -6 | 65* | 58* | 52* | 63*
O=C(CN1C(=O)NC(c2ccccc2)(c2ccccc2)C1=O)NCC(=O)Nc1ccc(F)cc1 | . | . | -5 | . | -4 | -3 | . | .
Cc1c(C(=O)NC2CCOC2)oc2c(F)cccc12 (stereo not drawn) | . | . | -3 | . | -1 | 1 | . | .
COC(=O)c1ccccc1NC(=O)c1noc2c1CCC2 | -4 | 70* | 41* | -53 | 12 | 0 | 15 | 49*
COc1ccc(NC(=S)NC(=O)/C=C/c2ccco2)cc1 | -1 | 20 | 1 | -16 | 6 | -1 | . | .
Cc1nn(CCCC(=O)NCCc2ccc(Cl)cc2)c(=O)c2nn(-c3ccccc3)c(C)c12 | . | . | -3 | . | 0 | -7 | . | .
CCCCn1c(N)c(N(C)C(=O)c2cn(-c3ccccc3)nc2-c2ccccc2)c(=O)[nH]c1=O | . | . | 3 | . | 2 | 10 | . | .
CSc1nc(N(C)CCO)c2sc3nc(-c4ccco4)c4c(c3c2n1)CCC4 | 8 | 103* | 75* | 93* | 17 | 2 | 36* | 76*
CNC(=O)c1cc(C(=O)c2ccc(C(F)(F)F)cc2F)c[nH]1 | 0 | 7 | 66* | -11 | 4 | 2 | 2 | 6
O=C(Nc1ccc(N2CCOCC2)cc1)c1cnsn1 | 0 | 23 | . | -3 | . | . | . | .
CC(=O)Oc1ccc2c(c1)Oc1cc(OC(C)=O)ccc1C21OC(=O)c2ccccc21 | . | 4 | + | -7 | 181* | 142* | 154* | 186*
CC1(OC(=O)c2cnc3ccccc3n2)C(=O)C=C2C=C(C3CC3)OC=C2C1=O (stereo not drawn) | . | . | 130* | . | 118* | 114* | 81* | 117*
O=C(NCc1ccco1)Nc1ccc(Br)cc1 | -1 | 6 | -1 | -8 | 0 | 3 | . | .
C=CCN(Cc1cccc(OC)c1OC)C(=O)Oc1ccccc1 | . | . | -1 | . | 2 | 5 | . | .
COC(=O)c1ccccc1NC(=O)C/C(C)=N/NC(=O)Cc1ccc(Cl)cc1 | . | . | 53* | . | 4 | -4 | -1 | 25
COc1ccc(S(=O)(=O)NCC(c2ccc3c(c2)OCO3)N2CCN(c3ccccc3)CC2)cc1 (stereo not drawn) | . | . | -6 | . | -4 | 8 | . | .
CCOc1cc(/C=N/NC(N)=O)ccc1OCC(=O)Nc1ccc(C)c(C)c1 | 3 | 17 | 2 | -3 | 3 | -5 | . | .
SMILES | Bim-Mcl-1 | Mcl1-Noxa inh | MCL1-BIM inh | Mcl1-Bid inh | Bcl-xL primary | GLD-1 TGE inh | Bcl-xL conf | MCL1 BIM confirm
Cn1c(SCC(=O)Nc2ccc(F)cc2)nnc1C1CC1 | . | . | 176* | . | 2 | -3 | -20 | -36
CCn1cc(C(=O)NCCCN2CCCC(C)C2)c(=O)c2cc(S(=O)(=O)N(C)C3CCCCC3)ccc21 (stereo not drawn) | . | . | 6 | . | 6 | -2 | . | .
COc1ccc(OC)c2c1C(=O)c1ccccc1C2=O | 1 | 15 | + | -20 | + | + | + | +
CSCCNC(=O)c1ccc2nc(C3CCCCC3)oc2c1 | . | . | 9 | . | 4 | -1 | . | .
CC1(C)CC(=O)C(C=Nc2ccc(C(=O)c3ccccc3)cc2N=CC2=C(O)CC(C)(C)CC2=O)=C(O)C1 | 0 | -17 | 80* | -38 | 67* | 104* | 6 | 16
CCOC(=O)N1CCN(C(=O)c2cccc(F)c2)CC1 | 1 | 16 | 1 | -20 | 7 | 2 | . | .
N#CC12C(N)=NC3(OCCO3)C1(C#N)C1=C(CCC1)NC2c1ccccc1 (stereo not drawn) | -1 | 5 | 64* | -32 | 35* | 63* | 18 | 24
O=C(NC1CCCC1)c1cccc2c1C(=O)c1ccc(Cl)cc1S2(=O)=O | . | . | -5 | . | 3 | 3 | . | .
COc1ccc(NC(C)=O)cc1S(=O)(=O)N1CCn2cccc2C1C (stereo not drawn) | . | . | 8 | . | 12 | 3 | . | .
Nc1cc(C(=O)OCC(=O)Nc2cccc(S(=O)(=O)N3CCOCC3)c2)ccc1Cl | . | . | . | . | . | 5 | . | .
Cc1cccc(NC(=O)CN2C(=O)/C(=C3\SC(=S)N(CC4CCCO4)C3=O)c3ccccc32)c1 (stereo not drawn) | . | . | 3 | . | 0 | 2 | . | .
O=c1cc(CSc2nnc3ccccn23)c2c(ccc3ccccc32)o1 | -3 | 22 | 88* | -3 | 76* | 66* | -8 | 16
COc1ccccc1N1CCN(C(=O)CCC(=O)N2CCN(c3ccccc3OC)CC2)CC1 | . | . | 0 | . | 1 | -10 | . | .
CCCC(=O)N1CC(=O)Nc2ccc(Br)cc2C1c1ccc(F)cc1 (stereo not drawn) | . | . | 7 | . | 5 | 5 | . | .
